ELG1 genotoxic: inducers of genotoxicity in HEK293T ELG1-luciferase cells. Potency, µM (doses to about 46 µM), usual class: activators. HEK293T ELG1-luciferase reporter, luminescence, 16 h. actives 1.3% (n = 330,000). AID 504466; note: nearly all actives have a fitted effect of over 60% in size
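Reporter readout depends on ELG1 protein level, which increases with genetic stress. After 16 hr compound exposure at 37 °C, luciferase activity was quantified using ONE-Glo.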
NPC1 promoter act: activators of NPC1 promoter; AID 485313; actives 2.4% (n = 320,000); Potency, µM (titrated, usually from 9.22 µM), actives largely listed as activators; Huh7 NPC1 promoter luciferase reporter, 24 h; note: nearly all actives have a fitted effect of over 60% in size
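Huh7 cells stably carrying NPC1 promoter–luciferase, plated in Opti-MEM with 10% FBS for 2 h, were exposed to compound in DMSO for 24 h at 37 °C; luciferase reagent was added for 10 min and luminescence read.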
SMN2 splice up: increases expression of the SMN2 splice variant. HEK293 SMN2-luciferase splicing reporter, luminescence, 30-36 h. Potency, µM (titrated, usually from 46.1 µM), usual class: activators. actives 2.8% (n = 210,000); note: nearly all actives have a fitted effect of over 55% in size
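qHTS luciferase splicing reporter: luminescence rises when SMN2 exon 7 is included in transfected HEK293 cells. Compound exposure lasted 30-36 h at 37C, with 4.5 mM final sodium butyrate as control, followed by a ONE-Glo read.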
Rab9 promoter act: activates the Rab9 promoter; Potency, µM (titrated, usually from 9.22 µM), actives largely listed as activators; Huh7 Rab9 promoter-luciferase reporter, luminescence, 24 h; actives 2.8% (n = 320,000); AID 485297; note: nearly all actives have a fitted effect of over 60% in size
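Huh7 cells stably carrying a Rab9 promoter-luciferase reporter, 1500 cells per well in OP-MEM I with 10% FBS, treated with compound 24 hours at 37C. Luciferase activity read by luminescence after 10 minutes with Amplite reagent.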
FLuc counter: counter-screen for miR-21 project: firefly luciferase inhibitors or activators. purified FLuc, Km substrates, luminescence inhibition. Potency, µM (series often up to 57.5 µM), usual class: inhibitors. actives 6.9% (n = 360,000). AID 588342; note: nearly all actives have a fitted effect of over 55% in size
Target sequence (P08659 whole entry, looked up): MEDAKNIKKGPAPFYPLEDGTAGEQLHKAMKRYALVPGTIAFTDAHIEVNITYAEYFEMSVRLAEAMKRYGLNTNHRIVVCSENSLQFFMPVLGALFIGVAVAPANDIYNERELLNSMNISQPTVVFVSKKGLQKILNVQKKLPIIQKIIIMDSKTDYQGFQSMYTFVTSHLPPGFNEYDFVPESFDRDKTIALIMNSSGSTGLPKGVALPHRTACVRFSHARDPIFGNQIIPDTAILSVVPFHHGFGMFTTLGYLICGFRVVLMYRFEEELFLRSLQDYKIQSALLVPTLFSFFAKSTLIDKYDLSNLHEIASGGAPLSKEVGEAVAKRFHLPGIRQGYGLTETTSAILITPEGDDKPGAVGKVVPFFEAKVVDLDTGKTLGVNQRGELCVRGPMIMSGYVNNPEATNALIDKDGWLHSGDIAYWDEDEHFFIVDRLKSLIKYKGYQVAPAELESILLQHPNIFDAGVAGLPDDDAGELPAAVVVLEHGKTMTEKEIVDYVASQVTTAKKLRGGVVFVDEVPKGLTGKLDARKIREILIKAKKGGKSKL
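Purified P. pyralis luciferase, 10 nM final, with Km-level 10 uM D-luciferin and 10 uM ATP in 50 mM Tris acetate pH 7.5, 10 mM Mg acetate, 0.01% Tween-20, 0.05% BSA; 6-point qHTS titration about 60 µM downward; luminescence read.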
Hits are given with their value; - = inactive; ? = inconclusive; . = no result shown; [ ] = dose if it differs, or a comment. An excerpt weighted towards active compounds, which were near 7.5% of everything screened. Calls come from the whole dose curve; as a rule, active = well fitted curve in the direction sought with a large enough effect; inconclusive = small, poorly fitted or top-dose-only effect, or another doubt; inactive = no such curve, though single readings can be large; an effect the other way counts as inactive or inconclusive.

SMILES | ELG1 genotoxic | NPC1 promoter act | SMN2 splice up | Rab9 promoter act | FLuc counter
COc1ccccc1C(=O)Nc1ccc(S(=O)(=O)N2CCC(C)CC2)cc1 | - | - | . | - | -
COc1ccc(-n2nc(C(=O)NCC(=O)N3CCCCC3)c3ccccc3c2=O)cc1 | - | - | . | - | 3.01µM
COc1ccc(C(=O)/C=C/c2cc(OC)c(O)c(OC)c2)c(F)c1 | - | - | . | - | 19µM
CC(C)Cc1ccc(C(=O)NCCOc2ccccc2)o1 | 3.3µM | 0.32µM | . | 0.79µM | 0.95µM
N/C(Cc1ccc(Cl)cc1Cl)=N\OC(=O)Cc1cccs1 | - | - | - | - | 5.36µM
Brc1ccc(OCc2cn3ccccc3n2)cc1 | ? | 1.6µM | 10µM | 0.63µM | 2.7µM
CCCCCc1ccc(-c2cn(CC3CCCCC3)nn2)cc1 | - | ? | . | 2µM | -
O=C(NCc1ccccn1)Nc1cccc(NC(=O)NCc2ccccn2)c1 | ? | - | ? | - | ?
O=C(O)c1ccc(N/N=C/C=C/c2ccc([N+](=O)[O-])o2)cc1 | - | - | . | - | 17µM
Nc1ccc(Cc2ccc(N)c(O)c2)cc1O | - | - | - | ? | 19µM
CN[C@H](C)C(=O)NC[C@H]1O[C@@H](n2cnc3c(N)ncnc32)[C@H](O)[C@@H]1O | - | . | . | . | .
Cc1cccc(-n2ncc3c(N4CCCCCC4)ncnc32)c1 | . | . | . | . | 0.6µM
CCOC(=O)C(C)n1nc(/C=C/c2ccc(OC)cc2)ccc1=O (stereo not drawn) | - | - | - | - | -
Clc1ccccc1-c1nnc(-c2ccc3c(c2)OCO3)o1 | - | 1.4µM | 5µM | 1.3µM | 2.7µM
CCOC(=O)c1ccccc1NC(=O)C(=O)Nc1ccc2nc3n(c(=O)c2c1)CCCCC3 | . | . | - | . | -
CCN1C[C@@H]2[C@@H]3C(=O)N(C)C(=O)[C@@H]3[C@](CC)(C1=O)N2C(=O)c1ccc(C(C)(C)C)cc1 | - | . | . | . | .
Cc1cccc(C)c1NC(=O)C1=C(O)c2ccccc2N(C)S1(=O)=O | - | - | - | - | -
O=C(NCc1ccccc1F)c1ccc2ccccc2n1 | - | - | . | - | -
CC(=O)/C=C(\C)Nc1ccc(-c2cnc(-c3ccccc3)o2)cc1 | 2µM | 1µM | 4µM | 0.45µM | 1.9µM
Cc1ccc2cccc(OCCCOc3ccccc3F)c2n1 | - | - | . | - | 19µM
CC(C)NC(=O)c1ccccc1-c1nc(-c2ccccc2Cl)no1 | - | - | . | - | 15.1µM
Cc1ccn2cc(-c3ccc(O)c(O)c3)nc2c1 | 3.3µM | ? | . | - | 3µM
Cc1cc(C(=O)Nc2cc(C(C)(C)C)on2)c(C)o1 | ? | ? | . | 2.8µM | 9.5µM
CNc1nnc(-c2ccc(OC)cc2)s1 | 16µM | 2.8µM | 13µM | 3.2µM | 12µM
Cc1ccc(N2C(=O)NC(NS(=O)(=O)c3ccc(Cl)cc3)(C(F)(F)F)C2=O)cc1C (stereo not drawn) | . | . | - | . | ?
SMILES | ELG1 genotoxic | NPC1 promoter act | SMN2 splice up | Rab9 promoter act | FLuc counter
COc1cc(/C=N/NC(=O)c2sc3nc(C)cc(C)c3c2N)ccc1O | - | - | . | - | 5.4µM
CCOc1ccc2nc(SCC(=O)Nc3ccc4[nH]c(=O)[nH]c4c3)[nH]c2c1 | - | - | . | - | 13µM
COc1ccccc1NC(=O)c1ccccc1Nc1ccccc1 | - | - | . | - | -
O=C(Cc1cccc2ccccc12)Nc1ccccc1C(=O)O | ? | - | ? | - | 26.9µM
COc1ccc(CC(=O)N2CCN(c3ccccn3)CC2)cc1 | - | - | - | - | -
CCOC(=O)c1c(C)oc2c1c1c(c3ccccc32)OCN(Cc2cccnc2)C1 | 15µM | - | - | - | 27µM
O=C1/C(=C/c2ccccn2)COc2ccccc21 | - | - | - | - | 8.5µM
Cc1cccc(OCC(=O)Nc2ccc(NC(=O)c3ccccc3)cc2)c1 | - | - | . | - | -
Cn1ccs/c1=N\C(=O)Nc1cccc(Cl)c1 | 5.2µM | 0.89µM | . | 0.71µM | 7.6µM
O=C(O)c1ccc(B(O)O)cc1 | . | . | - | . | .
CCOc1ccc2oc(C(=O)O)c(C)c2c1 | - | - | . | - | ?
C[C@@H]1NS(=O)(=O)[C@H]2C[C@@H]3C=C[C@]2(O3)[C@H]1OC(=O)Nc1ccc(C(F)(F)F)cc1[N+](=O)[O-] | - | - | . | - | -
COc1c(O)cc2c(c1O)C1OC(CO)C(O)C(O)C1OC2=O (stereo not drawn) | - | - | . | - | -
O=C(NNC(=O)C1CC1)c1cc(Br)c(Br)s1 | - | . | . | . | .
CCOC(=O)c1c(NC(=O)c2cccnc2)sc(C)c1C | - | - | - | - | -
CC(/C=C1\SC(=S)N(CCC(=O)Nc2cccc(C(=O)O)c2)C1=O)=C\c1ccccc1 | - | - | . | - | 24µM
c1cn2cc(-c3ccc4c(c3)OCO4)nc2s1 | ? | 0.45µM | 13µM | 0.63µM | 1.9µM
C1CCN(CC[C@@H]2CCCCN2)CC1 | . | . | -[9.22 µM] | . | .
Cc1ccc(C(=O)Nc2ccc3cn[nH]c3c2)cc1S(=O)(=O)N1CCCCC1 | - | ? | - | ? | 21.3µM
N#Cc1c(/N=C\c2ccc(O)c([N+](=O)[O-])c2)sc2c1CCCC2 | - | - | . | ? | ?
CCOC(=O)Cn1cncc1-c1ccc([N+](=O)[O-])cc1 | - | - | ? | ? | 24µM
CCOc1ccc(C(=O)Nc2cccc3cccnc23)cc1 | - | - | . | - | ?
CCCCN(C(=O)c1cc(CC)c(C)s1)c1c(N)n(CCC)c(=O)[nH]c1=O | - | - | . | - | -
O=C1OC(C(=O)Nc2ccccc2)Cc2ccccc21 (stereo not drawn) | - | - | - | ? | 17µM
Cc1ccc2onc(CC(=O)N3CCN(c4ccc(F)cc4)CC3)c2c1 | . | . | . | . | -
SMILES | ELG1 genotoxic | NPC1 promoter act | SMN2 splice up | Rab9 promoter act | FLuc counter
O=c1c2c([nH]c3ccccc13)CCCC2 | - | - | - | - | -
Clc1ccc(CSC2=NCCN2)cc1Cl | . | . | -[9.22 µM] | . | .
CC1CC[C@@]2(C(=O)O)CC[C@]3(C)C(=CCC4[C@@]5(C)CCC(O)C(C)(C)C5CC[C@@]43C)C2C1C (stereo partly drawn) | . | . | - | . | .
NC(=O)NCCC1=CCCCC1 | - | - | - | - | -
CCCCCCCC1=Cc2ccccc2C(C(C(C)=O)C(=O)OC)N1C(=O)OC (stereo not drawn) | . | . | -[9.22 µM] | . | .
CC(/C=N/NC(=O)Cc1cccn1C)=C\c1ccccc1 | - | - | - | - | 11µM
CC(C)(C)c1cc(NC(=O)Nc2ccccc2OC(F)(F)F)no1 | - | - | . | - | -
Cc1c(Cl)cccc1NC(=S)N(CCN(C)C)C(C)c1ccco1 (stereo not drawn) | - | - | . | - | -
COc1ccc(NC(=O)c2sc3nc4c(cc3c2N)CN(Cc2ccccc2)CC4)c(OC)c1 | . | . | - | . | -
CSc1ccc(-c2nc3cnccn3c2Nc2ccc3c(c2)OCO3)cc1 | - | - | - | - | 19µM
COc1ccc(-c2nc3nc(C)cc(Nc4cccc(C(F)(F)F)c4)n3n2)cc1 | . | - | - | - | -
